G9a inh – blocks human histone lysine methyltransferase G9a | Q96KQ7 | G9a H3K9 monomethylation, AlphaScreen, 2 h | Potency, µM (series often up to 102 µM), most hits filed as inhibitors | 350,000 compounds, 8.8% hits | AID 504332; note: nearly all actives have a fitted effect of over 75% in size
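Step 1: enzyme (final 20 nM) with compound, 15 min RT. Step 2: substrate peptide 500 nM and SAM 20 uM, 2 h RT. Step 3: anti-H3K9me1 antibody and AlphaScreen beads, 10 min, then plate read.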
BAZ2B block – inhibitors of human BAZ2B bromodomain; 360,000 compounds, 4.4% hits; AlphaScreen BAZ2B-H3K14Ac peptide displacement; Q9UIF8; AID 504333; Potency, µM (series often up to 114 µM), most hits filed as inhibitors; note: nearly all actives have a fitted effect of over 60% in size
Target sequence (Q9UIF8 whole entry, looked up): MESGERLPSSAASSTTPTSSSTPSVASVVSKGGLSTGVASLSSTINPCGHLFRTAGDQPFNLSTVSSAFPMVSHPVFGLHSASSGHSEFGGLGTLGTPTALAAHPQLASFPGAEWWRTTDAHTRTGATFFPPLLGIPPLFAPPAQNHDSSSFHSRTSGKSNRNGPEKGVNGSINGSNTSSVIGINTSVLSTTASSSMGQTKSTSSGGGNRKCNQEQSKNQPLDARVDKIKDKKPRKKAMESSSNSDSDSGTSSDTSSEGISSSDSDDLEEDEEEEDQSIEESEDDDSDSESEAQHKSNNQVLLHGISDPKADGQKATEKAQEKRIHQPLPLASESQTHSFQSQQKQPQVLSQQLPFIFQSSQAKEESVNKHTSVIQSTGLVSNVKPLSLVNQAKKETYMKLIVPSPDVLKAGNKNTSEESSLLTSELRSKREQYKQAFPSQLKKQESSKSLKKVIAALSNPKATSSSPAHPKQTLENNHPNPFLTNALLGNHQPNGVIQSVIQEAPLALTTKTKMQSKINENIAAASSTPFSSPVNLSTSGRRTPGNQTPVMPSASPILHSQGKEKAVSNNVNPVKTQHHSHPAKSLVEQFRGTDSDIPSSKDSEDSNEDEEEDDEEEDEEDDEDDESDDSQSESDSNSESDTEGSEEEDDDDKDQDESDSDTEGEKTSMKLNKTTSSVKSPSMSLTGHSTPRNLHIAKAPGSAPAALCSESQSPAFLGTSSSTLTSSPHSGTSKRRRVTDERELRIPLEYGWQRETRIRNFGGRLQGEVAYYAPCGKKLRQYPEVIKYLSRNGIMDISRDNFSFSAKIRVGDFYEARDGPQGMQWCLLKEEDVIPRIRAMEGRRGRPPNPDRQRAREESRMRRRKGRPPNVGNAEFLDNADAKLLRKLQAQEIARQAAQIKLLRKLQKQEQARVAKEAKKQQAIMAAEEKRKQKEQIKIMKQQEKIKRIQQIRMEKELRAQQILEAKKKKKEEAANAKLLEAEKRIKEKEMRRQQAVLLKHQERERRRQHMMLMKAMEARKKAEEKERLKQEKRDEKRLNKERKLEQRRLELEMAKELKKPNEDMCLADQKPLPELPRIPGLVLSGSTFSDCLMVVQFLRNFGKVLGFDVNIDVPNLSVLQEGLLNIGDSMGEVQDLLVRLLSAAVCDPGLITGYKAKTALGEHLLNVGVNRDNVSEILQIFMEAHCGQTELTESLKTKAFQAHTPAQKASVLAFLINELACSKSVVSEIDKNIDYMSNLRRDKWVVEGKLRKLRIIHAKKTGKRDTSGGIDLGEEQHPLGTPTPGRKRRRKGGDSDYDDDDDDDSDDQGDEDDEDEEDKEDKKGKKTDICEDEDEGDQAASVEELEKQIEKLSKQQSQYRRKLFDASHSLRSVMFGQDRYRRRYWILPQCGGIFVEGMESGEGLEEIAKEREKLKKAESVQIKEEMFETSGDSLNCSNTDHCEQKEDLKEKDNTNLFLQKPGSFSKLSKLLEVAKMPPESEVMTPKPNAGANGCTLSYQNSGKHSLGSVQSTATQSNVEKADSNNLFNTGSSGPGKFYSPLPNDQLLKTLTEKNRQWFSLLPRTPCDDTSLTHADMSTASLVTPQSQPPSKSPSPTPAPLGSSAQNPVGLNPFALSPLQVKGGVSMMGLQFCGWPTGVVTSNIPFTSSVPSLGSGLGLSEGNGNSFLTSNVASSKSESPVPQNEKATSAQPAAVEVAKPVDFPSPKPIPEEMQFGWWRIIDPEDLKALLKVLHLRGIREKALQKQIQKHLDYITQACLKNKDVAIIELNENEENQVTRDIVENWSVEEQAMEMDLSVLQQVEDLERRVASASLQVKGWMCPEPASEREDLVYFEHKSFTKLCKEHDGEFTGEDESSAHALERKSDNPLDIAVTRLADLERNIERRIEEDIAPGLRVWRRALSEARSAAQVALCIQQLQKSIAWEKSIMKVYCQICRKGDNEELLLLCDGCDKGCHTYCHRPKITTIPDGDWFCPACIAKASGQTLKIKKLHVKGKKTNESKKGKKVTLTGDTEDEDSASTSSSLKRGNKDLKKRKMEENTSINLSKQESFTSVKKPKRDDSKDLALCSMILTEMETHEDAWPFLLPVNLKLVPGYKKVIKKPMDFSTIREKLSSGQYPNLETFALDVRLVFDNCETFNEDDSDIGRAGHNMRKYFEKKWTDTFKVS
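In this displacement format the biotinylated H3(5-23) peptide acetylated at Lys14 serves as ligand at 50 nM, with BAZ2B at 50 nM in PBS pH 7.4 containing 0.01% Tween-20. Donor and acceptor beads are 10 ug/mL final.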
Sfp PPTase inh – inhibitors of Bacillus subtilis Sfp phosphopantetheinyl transferase; Biochemical Sfp PPTase activity, qHTS; Potency, µM, actives largely listed as inhibitors; 310,000 compounds, 3.5% hits; AID 1490;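 note: the enzyme is Sfp with the accession as filed and its product quenches rhodamine fluorescence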
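Fluorescence-quenching assay with 15 nM Sfp, 5 uM rhodamine-CoA and 12.5 uM BHQ-2-labelled ybbR peptide in pH 7.6 Hepes/MgCl2 buffer. Enzyme was pre-incubated with compound for 15 min at room temperature. Rate was taken from the 30-min fluorescence change (525/598 nm).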
PLK1 PBD block – PLK1 (human) polo-box domain binding inhibition | P53350 | Plk1 PBD binding of FITC phosphopeptide, fluorescence polarization | Potency, µM, usual class: inhibitors | 360,000 compounds, 2.8% hits; note: series mostly up to about 57 µM; nearly all actives have a fitted effect of over 65% in size
JMJD2A Tudor – blocks the human JMJD2A Tudor domain | O75164 | 390,000 compounds, 4.4% hits | AlphaScreen JMJD2A-Tudor / H3K4me3 peptide binding | Potency, µM (highest dose often 114 µM), hits mostly inhibitors; note: nearly all actives have a fitted effect of over 50% in size
HP1b chromo inh – HP1-beta chromodomain-methylated histone interaction inhibition | 390,000 compounds, 0.56% hits | AID 540317 | P83916 | Potency, µM (top dose mostly 114 µM), most hits filed as inhibitors | AlphaScreen HP1-beta / biotin-H3K9me3 peptide binding; note: nearly all actives have a fitted effect of over 70% in size
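Compound inhibition of the preformed complex between 50 nM HP1-beta and 50 nM biotinylated H3K9me3 peptide was read by AlphaScreen. Buffer was PBS pH 7.4 with 0.01% Tween-20. Incubations ran 30 min at room temperature, with 10 ug/mL donor/acceptor beads.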
A number is an active result; [ ] = remark or other dose. An excerpt weighted towards active compounds, which were near 12% of everything screened. Calls come from the whole dose curve; as a rule, active = well fitted curve in the direction sought with a large enough effect; inconclusive = small, poorly fitted or top-dose-only effect, or another doubt; inactive = no such curve, though single readings can be large; an effect the other way counts as inactive or inconclusive.

`CN1CCN(c2ccccc2NC(=O)c2cc3c(s2)-c2ccccc2OC3)CC1` gave G9a inh inactive, BAZ2B block inactive, Sfp PPTase inh 79.4µM, PLK1 PBD block inactive, JMJD2A Tudor inactive and HP1b chromo inh inactive.
`Cc1ccc(-c2nnc(Nc3cccc(C(F)(F)F)c3)c3ccccc23)cc1S(=O)(=O)N1CCOCC1` gave G9a inh inactive, BAZ2B block inactive, JMJD2A Tudor inactive and HP1b chromo inh inactive.
O=S(=O)(NCC(c1ccccc1)N1CCC(O)CC1)c1ccc(Cl)cc1 (stereo not given) was read as G9a inh inactive, BAZ2B block inactive, Sfp PPTase inh inactive, PLK1 PBD block 21.2µM, JMJD2A Tudor inconclusive and HP1b chromo inh inactive.
Clc1cccc(-n2cc(-c3ccccc3)c3c(N4CCCCC4)ncnc32)c1 was read as G9a inh inactive, BAZ2B block inactive, JMJD2A Tudor inactive and HP1b chromo inh inactive.
For Cc1nnc(SCC2=C(C(=O)O)N3C(=O)C(NC(=O)Cn4nc(C(F)F)cc4C)C3SC2)s1 (stereo not given) the results were G9a inh 14.1µM, BAZ2B block 50.1µM, Sfp PPTase inh 79.4µM, PLK1 PBD block inconclusive, JMJD2A Tudor 25.1µM and HP1b chromo inh inactive.
`Cc1[nH]nc2c1C1(C(=O)N(Cc3ccc(Cl)cc3)c3ccccc31)C(C#N)=C(N)O2` (stereo not given) gave G9a inh 50.1µM, BAZ2B block inactive, Sfp PPTase inh inactive, PLK1 PBD block inactive, JMJD2A Tudor inconclusive and HP1b chromo inh inactive.
`Nc1sc(-c2ccccc2)cc1-c1n[nH]c(=S)n1C1CCCCC1` gave G9a inh inactive, BAZ2B block inactive, Sfp PPTase inh inactive, PLK1 PBD block inactive, JMJD2A Tudor inactive and HP1b chromo inh inactive.
For C=CCOC(/C=C/c1ccccc1)C[Si](C)(C)C (stereo not given) the results were Sfp PPTase inh inactive, JMJD2A Tudor inactive and HP1b chromo inh inactive.
Screening CCN(CC)Cc1c(O)c(Cl)cc2c(C)cc(=O)oc12 returned G9a inh inconclusive, BAZ2B block 56.2µM, Sfp PPTase inh inactive, PLK1 PBD block inactive, JMJD2A Tudor inactive and HP1b chromo inh inconclusive.
For C#CCOCCOCCOCCNc1nc(N2CCN(C(=O)CCCCCCCCCCNC(=O)Cn3cc(CCCCCN)nn3)CC2)nc(N2CCN(C(=O)CCCCCCCCCCNC(=O)[C@H]([C@@H](C)CC)n3cc(CCCCN=C(N)N)nn3)CC2)n1 the results were G9a inh inactive[2.33 µM], BAZ2B block 56µM, PLK1 PBD block inactive, JMJD2A Tudor 56µM and HP1b chromo inh inconclusive.
For CC(C)(C)NCCCCOc1ccccc1F the results were G9a inh inactive[12.7 µM], BAZ2B block inactive, Sfp PPTase inh inactive, PLK1 PBD block inactive, JMJD2A Tudor inactive and HP1b chromo inh inactive.
CC(C)CCNC(=O)c1nnc(Cc2ccc(Cl)cc2)o1 was read as G9a inh inactive, BAZ2B block inactive, Sfp PPTase inh inactive, PLK1 PBD block inactive, JMJD2A Tudor inactive and HP1b chromo inh inactive.
`COc1ccc(C(=O)Nc2nnc(C(F)(F)F)s2)cc1` gave G9a inh inactive, BAZ2B block inactive, Sfp PPTase inh inactive, PLK1 PBD block 27µM, JMJD2A Tudor 56µM and HP1b chromo inh inconclusive.
For N#Cc1ccccc1Sc1ccccc1N the results were G9a inh inactive, BAZ2B block inactive, Sfp PPTase inh inactive, PLK1 PBD block inactive, JMJD2A Tudor inactive and HP1b chromo inh inactive.
For CCCOc1ccc(-c2nc(=S)[nH][nH]2)cc1 the results were BAZ2B block inactive, Sfp PPTase inh 50µM, PLK1 PBD block inconclusive, JMJD2A Tudor inconclusive and HP1b chromo inh inactive.
For Cc1ccc(/C(N)=N/OC(=O)CSc2ccccc2)cc1 the results were G9a inh inactive, BAZ2B block inactive, Sfp PPTase inh inactive, PLK1 PBD block inactive, JMJD2A Tudor inactive and HP1b chromo inh inactive.
CCOc1ccc(CN2C(=O)c3ccccc3Sc3ccc(C(=O)NCCCN4CCOCC4)cc32)cc1 was read as G9a inh inactive, BAZ2B block 79µM, Sfp PPTase inh inactive, PLK1 PBD block inactive, JMJD2A Tudor inactive and HP1b chromo inh inactive.
For Cn1c(=O)n(C)c2cc([N+](=O)[O-])c(N3CCN(C(=O)c4cccc(F)c4)CC3)cc21 the results were G9a inh inconclusive, BAZ2B block 50µM, Sfp PPTase inh inactive, PLK1 PBD block inactive, JMJD2A Tudor inactive and HP1b chromo inh inactive.
COC(=O)C1(CC(C)C)C=C2C(=C(C(C)C)C(=O)C2C)CN1 (stereo not given) was read as Sfp PPTase inh inactive.
For CCOC(=O)/C(=N\Nc1ccc(Br)cc1)N1CC(C)OC(C)C1 (stereo not given) the results were G9a inh 3.2µM, BAZ2B block inactive, Sfp PPTase inh inactive, PLK1 PBD block inactive, JMJD2A Tudor inconclusive and HP1b chromo inh inactive.
COc1ccc([N+](=O)[O-])cc1NC(=O)CCN1CCOCC1 was read as G9a inh inactive, BAZ2B block inactive, Sfp PPTase inh inactive, PLK1 PBD block 30µM, JMJD2A Tudor inactive and HP1b chromo inh inactive.
O=C(Nc1ccc2oc(-c3cccnc3)nc2c1)c1ccco1 was read as G9a inh 50µM, BAZ2B block inactive, Sfp PPTase inh inactive, PLK1 PBD block inactive, JMJD2A Tudor inactive and HP1b chromo inh inactive.
For COc1cc(-c2nnc(SCC(=O)Nc3ccc(C(=O)O)cc3)o2)cc(OC)c1OC the results were PLK1 PBD block inactive, JMJD2A Tudor inactive and HP1b chromo inh inactive.
Screening CCOc1ccc(CCNC(=O)COC(=O)c2ccc[nH]c2=O)cc1OCC returned PLK1 PBD block inactive, JMJD2A Tudor inactive and HP1b chromo inh inactive.
For CCOC(=O)CC(=O)CSc1nc2c(cc1C#N)CCCCCC2 the results were G9a inh inactive, BAZ2B block inactive, Sfp PPTase inh inactive, PLK1 PBD block inactive, JMJD2A Tudor inactive and HP1b chromo inh inactive.
Screening Cc1cccc(C)c1NC(=O)CCCCCNS(=O)(=O)c1ccccc1 returned G9a inh inactive, BAZ2B block inactive, Sfp PPTase inh inactive, PLK1 PBD block 24µM, JMJD2A Tudor inactive and HP1b chromo inh inactive.
`Cc1ccccc1NC(=O)COC(=O)CCc1nc2ccccc2c(=O)[nH]1` gave G9a inh 44.7µM, BAZ2B block inactive, Sfp PPTase inh inactive, PLK1 PBD block inactive, JMJD2A Tudor inactive and HP1b chromo inh inactive.
Screening CCOC(=O)c1c(NC(=O)COc2ccc(C(C)(C)C)cc2)sc2c1CCCC2 returned G9a inh inconclusive, BAZ2B block inactive, JMJD2A Tudor inactive and HP1b chromo inh inactive.
Cc1c(C(=O)N2CCOCC2)c(S(=O)(=O)Nc2ccc(Br)cc2F)c(C)n1C was read as G9a inh inactive, BAZ2B block inactive, Sfp PPTase inh inactive, PLK1 PBD block 27µM, JMJD2A Tudor 18µM and HP1b chromo inh inactive.
